Measured values: PubChem BioAssay (NCI)
The panel holds about 83,000 compounds, 20% with a hit somewhere; the sample as a whole holds those more often.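 Each cell line was grown in a 96-well plate and treated with one concentration of compound for 48 hours. Values below 10 were considered active.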 Active and inactive are the calls of the source.

Experiments:
Test in all cases: NCI-60 one-dose screen, 48 h (100 = growth as untreated, 0 = no growth, -100 = all killed)
[1] = system: SK-MEL-2 melanoma; settings: 10 µM unless noted
[2] = system: EKVX NSCLC; settings: 10 µM unless noted
[3] = system: SN12C renal; settings: 10 µM unless noted
[4] = system: UO-31 renal; settings: 10 µM unless noted
[5] = system: TK-10 renal; settings: 10 µM unless noted
[6] = system: ACHN renal; settings: 10 µM unless noted
[7] = system: CAKI-1 renal; settings: 10 µM unless noted
[8] = system: A498 renal; settings: 10 µM
[9] = system: HL-60(TB) leukemia; settings: 10 µM unless noted
[10] = system: CCRF-CEM leukemia; settings: 10 µM unless noted
[11] = system: MOLT-4 leukemia; settings: 10 µM unless noted
[12] = system: SR leukemia; settings: 10 µM unless noted
[13] = system: RPMI-8226 leukemia; settings: 10 µM unless noted
[14] = system: OVCAR-8 ovarian; settings: 10 µM unless noted
[15] = system: OVCAR-5 ovarian; settings: 10 µM unless noted
[16] = system: OVCAR-4 ovarian; settings: 10 µM unless noted
[17] = system: SK-OV-3 ovarian; settings: 10 µM unless noted
[18] = system: IGROV1 ovarian; settings: 10 µM unless noted
[19] = system: OVCAR-3 ovarian; settings: 10 µM unless noted
[20] = system: HS 578T breast; settings: 10 µM unless noted

Measured: growth

CC[C@H](C)[C@H](NC(=O)C12CC(NC(C)=O)(C1)C2)C(=O)N(C)[C@H](C[C@@H](OC(C)=O)c1nc(C(=O)N[C@@H](Cc2ccccc2)C[C@H](C)C(=O)OC)cs1)C(C)C
active: [8] -14.8% | [9] -10.1% | [13] 6.56% | [19] -42.3%
inactive: [1] 48.8% | [2] 38.3% | [3] 30.9% | [4] 59% | [5] 50.4% | [6] 43.8% | [7] 63.5% | [10] 12.2% | [11] 21.4% | [12] 20.8% | [14] 17.2% | [15] 44% | [16] 43.3% | [17] 27% | [18] 35.4% | [20] 15.8%

CN(C)CCCOc1ccc2c(c1)c(C(=O)C(=O)NCCO)cn2Cc1ccccc1
inactive: [1] 114% | [2] 102% | [3] 104% | [4] 84% | [5] 116% | [6] 99.2% | [7] 90.5% | [8] 59.8% | [9] 106% | [10] 102% | [11] 111% | [12] 115% | [13] 106% | [14] 98.1% | [15] 108% | [16] 105% | [17] 110% | [18] 99.6% | [19] 108% | [20] 99.6%

O=NNc1ccccn1
inactive: [1] 23.3% | [2] 109% | [3] 87.4% | [4] 83.6% | [5] 91% | [6] 11.2% | [7] 43.6% | [8] 96.5% | [9] 73.8% | [10] 126% | [11] 67.9% | [12] 66.7% | [13] 102% | [14] 80.3% | [15] 68% | [16] 90.8% | [17] 90% | [18] 86.1% | [19] 112% | [20] 89.7%

Cc1ccc(N2COOC3(OOC2)C2CC4CC(C2)CC3C4)cc1
inactive: [1] 104% | [2] 93% | [3] 106% | [4] 20.7% | [5] 98.7% | [6] 97.7% | [7] 53.7% | [8] 88.4% | [9] 66.6% | [10] 107% | [11] 79.3% | [12] 46.4% | [13] 102% | [14] 99% | [15] 101% | [16] 101% | [17] 101% | [18] 45.2% | [19] 102% | [20] 109%

C[n+]1c(/C=C/c2ccc(N(CCCl)CCCl)cc2)sc2ccccc21
inactive: [1] 74.1% | [2] 83.4% | [3] 37.4% | [4] 96.7% | [5] 96.7% | [6] 78.8% | [7] 99.4% | [8] 84.9% | [9] 18.3% | [10] 27.9% | [11] 36.8% | [12] 19.7% | [13] 27.5% | [14] 30% | [15] 103% | [16] 72.9% | [17] 55.1% | [18] 75% | [19] 25.5% | [20] 98.8%

Cc1ccccc1NC(=NCCCN1CC1)Nc1ccccc1C
inactive: [1] 114% | [2] 96.8% | [3] 92.1% | [4] 73.3% | [5] 99.7% | [6] 90.1% | [7] 77.5% | [8] 91.7% | [9] 95.9% | [10] 89.7% | [11] 70.8% | [12] 69.7% | [13] 95.2% | [14] 82.6% | [15] 123% | [16] 88.9% | [17] 79.9% | [18] 82% | [19] 90.4%

C[N+](C)(C)Cc1cc(Cl)ccc1O
inactive: [1] 99.7% | [2] 115% | [3] 106% | [4] 90.8% | [5] 110% | [6] 95.9% | [7] 106% | [8] 90.1% | [9] 87.4% | [11] 96.9% | [12] 104% | [13] 76.3% | [14] 99.4% | [15] 101% | [16] 92.8% | [17] 110% | [18] 95.1% | [19] 109% | [20] 103%
active: [10] 8.41%

CC12CCC=CC1CCC1C2CCC2(C)C(c3ccc(=O)oc3)CCC12O (stereo not drawn)
active: [1] -34.4% | [2] -90.1% | [3] -18.8% | [4] -94.5% | [5] -69.8% | [6] -89.9% | [7] -61.3% | [8] -19.9% | [9] -28% | [10] -16.6% | [11] -16.7% | [12] -4.41% | [13] -14.1% | [14] -51.4% | [15] -80.4% | [16] -52.8% | [17] -11% | [18] -12.3% | [19] -74.5% | [20] -14.8%

CCCCCCCCCCCCCCCCCC1OC[C@H](COC(=O)O[C@@H](C(=O)O[C@H]2C[C@@]3(O)[C@@H](OC(=O)c4ccccc4)[C@@H]4[C@]5(OC(C)=O)CO[C@@H]5C[C@H](O)[C@@]4(C)C(=O)[C@H](OC(C)=O)C(=C2C)C3(C)C)[C@@H](NC(=O)c2ccccc2)c2ccccc2)O1 (stereo partly drawn)
inactive: [1] 75% | [2] 93.7% | [3] 56.8% | [4] 98.1% | [5] 99.8% | [6] 96.2% | [7] 81% | [8] 72% | [9] 23.3% | [10] 44.8% | [11] 55.1% | [12] 44.9% | [13] 17.5% | [14] 61.5% | [15] 41.5% | [16] 75.5% | [17] 62.8% | [18] 42.9% | [19] 31.9% | [20] 60.7%

Oc1c(O)c(Cl)c(Cl)c(Cl)c1Cl
active: [4] 3.66% | [14] -4.12% | [18] -33.3% | [19] -11.7%
inactive: [1] 39.1% | [2] 36.6% | [3] 31.6% | [5] 73.4% | [6] 32.2% | [7] 81.7% | [8] 63.7% | [9] 24.9% | [10] 35.3% | [11] 31.1% | [12] 24.3% | [13] 25.1% | [15] 77.7% | [16] 15.8% | [17] 64% | [20] 34.8%

C=CC[Se]C(=O)c1ccccc1OC(C)=O
active: [2] -30.8% | [3] -18.4% | [4] -53.5% | [6] -26.6% | [7] -9.51% | [8] -3.97% | [9] -45.7% | [10] 5.37% | [12] 6.08% | [13] -22.8% | [14] -12.8% | [15] -32.1% | [16] -36% | [17] -28.8% | [19] 2.36% | [20] -8.17%
inactive: [1] 37.2% | [5] 12.5% | [11] 14.7% | [18] 18.1%

O=C(CC1(O)C(=O)N(Cc2ccccc2)c2ccc(Cl)cc21)c1ccc(C(=O)NCC2CCC3(CC2)OOC2(CCCCC2)OO3)cc1 (stereo not drawn)
inactive: [17] 68%
active: [1] 2.93% | [2] -71.1% | [3] -58.1% | [4] -74.2% | [5] -91.5% | [6] -83.9% | [7] -94.3% | [8] -91% | [9] -62.7% | [10] -42.7% | [11] -50.5% | [12] -44.2% | [13] -27.7% | [14] -27.5% | [15] 5.96% | [16] -40.2% | [18] -35.2% | [19] -83.8% | [20] -4.46%

C/C(CC(C)(C)N1CC1)=N\NC(=O)Nc1cccc2ccccc12
inactive: [1] 72.9% | [2] 78.5% | [3] 63.3% | [4] 57.9% | [5] 61.3% | [6] 42.3% | [7] 28.9% | [8] 59.3% | [9] 77.6% | [10] 82.3% | [11] 12.2% | [12] 20.9% | [13] 72.7% | [14] 44.1% | [15] 100% | [16] 55.8% | [18] 38.8% | [19] 48.3% | [20] 79.8%

COc1ccc(/C=C\c2cc(OC)c(OC)c(OC)c2)cc1OCC(=O)Nc1nc2ccc(OC(F)(F)F)cc2s1
inactive: [1] 15.6% | [2] 77% | [3] 49.7% | [4] 25.4% | [5] 47% | [6] 43.5% | [7] 35.2% | [8] 30.2% | [9] 52.3% | [10] 28.2% | [11] 13.2% | [12] 31.5% | [13] 22.8% | [14] 43.2% | [15] 112% | [16] 64.4% | [17] 48.4% | [18] 30.3% | [20] 12.5%
active: [19] -30.7%

O=C(N/N=C\c1ccc(N(CCCl)CCCl)cc1Cl)c1cccnc1
active: [5] 6.39% | [8] -93.6% | [15] -3.04%
inactive: [1] 27.2% | [2] 103% | [3] 79.2% | [4] 88% | [6] 98.5% | [7] 69.3% | [9] 91.8% | [10] 74.8% | [11] 87.5% | [12] 99.5% | [13] 82.4% | [14] 96% | [16] 53.7% | [17] 95.3% | [18] 37% | [19] 57.6% | [20] 119%
